Source: PubChem BioAssay
The list is not random: actives were taken first. Their share in the collection is about 19%.
KB-V1 MDR tox – kills drug-selected multidrug resistant KB-V1 cells; KB-V1 MDR cells viability, CellTiter-Glo, 72 h; Potency, µM (titrated, usually from 46.1 µM), most hits filed as cytotoxic; 3.4% of 400,000 active; further: nearly all actives have a fitted effect of over 60% in size
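Compound-treated KB-V1 multidrug-resistant cells, 72 h, 37 degrees C; viability by CellTiter-Glo. Fitted qHTS curves give the values.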
KB-3-1 cytotox – KB-3-1 parental cell cytotoxicity | KB-3-1 viability, CellTiter-Glo ATP luminescence, 72 h | 1.4% of 400,000 active | Potency, µM (top dose mostly 46.1 µM), actives largely listed as cytotoxic | AID 1347075; further: nearly all actives have a fitted effect of over 60% in size
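Luminescent ATP read-out (CellTiter-Glo) measures survival of drug-naive KB-3-1 cells after 72 h compound exposure at 37 °C. Titration series was screened from lowest to highest concentration, with DMSO vehicle plates as background controls.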
HT1080-NT tox – kills 2HG-producing HT-1080-NT fibrosarcoma cells. HT-1080-NT fibrosarcoma viability, CellTiter-Glo ATP luminescence, 48 h. Potency, µM (highest dose often 46.1 µM), for the others: top-dose activity, negative = less viability, usual class: cytotoxic. 1.6% of 360,000 active. AID 686970;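 further: NT is the 2HG producing partner of a matched IDH1 knockdown line; 0% = DMSO-treated cells and -100% = media-only wells without cells; nearly all actives have a fitted effect of over 55% in size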
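Viability of the 2HG-overproducing fibrosarcoma line after 48 hours of compound exposure at 37 degrees C was determined by luminescence with CellTiter-Glo, and concentration-effect curves were then fitted and categorized.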
TDP1 cell noCPT – qHTS for Inhibitors of human tyrosyl-DNA phosphodiesterase 1 (TDP1): qHTS in cells in absence of CPT | 15% of 420,000 active | Potency, µM (doses to about 46.2 µM), for inactives: at the highest dose activity change, negative = growth inhibition, most hits filed as inhibitors | DT40 Tdp1-/- hTDP1 cells, no CPT, ATP luminescence, 48 h; further: nearly all actives have a fitted effect of over 55% in size
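Growth kinetics read by CellTiter-Glo luminescence after ≥48 hr at 37 °C. Cells: DT40 Tdp1-/- stably carrying human TDP1, 400 per well, compound exposure in the absence of CPT (DMSO vehicle).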
HT1080 IDH1KD tx – toxicity to HT-1080 IDH1 knockdown cells (counter line); Potency, µM (top dose mostly 46.1 µM), without a hit: at the top dose activity, negative = toxicity, most hits filed as cytotoxic; AID 686971; 2% of 360,000 active; HT-1080 IDH1 knockdown viability, ATP luminescence, 48 h;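 further: 0% = DMSO wells and -100% = cell-free medium wells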
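Using the IDH1-knockdown HT-1080 line run in the same batch and compound series as the NT line, viability after 48 h at 37 °C was determined by CellTiter-Glo luminescence and expressed as % activity.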
DT40 TDP1 CPT – DT40-hTDP1 cell growth loss with CPT; chicken DT40 Tdp1-/-;hTDP1 cells + 20 nM CPT, ATP luminescence, 48 h; Potency, µM (highest dose often 46.2 µM), for the others: at the highest dose activity change, negative = growth inhibition, most hits filed as inhibitors; 12% of 420,000 active; AID 686979; further: nearly all actives have a fitted effect of over 55% in size
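Chicken DT40 Tdp1-/- cells stably complemented with human TDP1 were seeded at 400 cells/well in medium containing 20 nM camptothecin, exposed to pin-transferred compounds, and grown at 37 °C for at least 48 hr. Viability was read as ATP luminescence.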
* = called active by the depositor; i = inactive; ? = inconclusive; · = no result shown; [ ] = remark or other dose. The call rests on the fitted dose curve; in most records, active means well fitted curve in the direction sought with a large enough effect; inconclusive means small, poorly fitted or top-dose-only effect, or another doubt; inactive means no such curve, though single readings can be large; an effect the other way counts as inactive or inconclusive. Unless noted, on the % scale 0 is the no-effect control and ±100 the full control effect; potency means the concentration at half of the fitted maximal effect.

SMILES | KB-V1 MDR tox | KB-3-1 cytotox | HT1080-NT tox | TDP1 cell noCPT | HT1080 IDH1KD tx | DT40 TDP1 CPT
COc1ccc(OC)c(S(=O)(=O)N2CCC(C(=O)Nc3ccc(C)c(C)c3)CC2)c1 | ? | i | -3% | 21µM* | -9% | 16µM*
COc1cc(/C=N/NC(=O)COc2c(C)cc([N+](=O)[O-])cc2C)ccc1OC(=O)c1ccccc1 | i | i | ? | 21µM* | 18µM* | 13µM*
COCCNc1nc(-c2ccccc2CO)c2sc(-c3ccccc3)cc2n1 | 21µM* | 5.8µM* | ? | 1.8µM* | 0.92µM* | 1.3µM*
CC1ON=C(c2cccc3ccccc23)N(C)C1=O (stereo not drawn) | i | i | 19% | -3% | 28% | 4%
O/N=C/c1cccc[n+]1CCCCCC[n+]1ccccc1/C=N/O | i | i | 18% | 14% | 13% | 4%
O=C(c1nn2c(C(F)(F)F)cc(-c3ccco3)nc2c1Br)N1CCCc2ccccc21 | 23µM* | ? | 23µM* | 12µM* | 10µM* | 16µM*
COc1ccc(CNCc2c(C(=O)O)c(C)n(Cc3ccccc3C)c2C)cc1OC | i | i | · | -1% | · | -12%
Clc1ccc(-n2ncc3c(NCc4ccccn4)ncnc32)cc1 | 23µM* | i | -3% | 3% | -10% | -1%
COCCc1nn2c(=O)cc(COC(=O)COc3ccc(F)cc3)nc2s1 | i | ? | · | -5% | · | 1%
O=C(NCc1cccnc1)c1cc(C2CCCCN2C(=O)c2cccs2)on1 (stereo not drawn) | i | i | 26% | -26% | 18% | -29%
CCOC(=O)c1c(C)[nH]c(C(=O)OCC(=O)NC(C)(C)C)c1C | ? | i | -5% | 18µM* | -22% | ?
CCc1ccc(NC(=O)CSc2cn(CC(=O)N3CCCC3)c3ccccc23)cc1 | · | · | · | ? | · | 18µM*
COc1ccc(CCN(C)C2CCCN(S(=O)(=O)c3ccccc3F)C2)cc1OC (stereo not drawn) | i | i | 1% | -12% | 0% | -10%
COc1ccc(CCNC(=O)[C@@H](NC(=O)N2CCn3c2nc2ccccc23)C(C)C)cc1OC | i | ? | 1% | ? | 0% | ?
COc1ccc(-c2c(C#Cc3ccc(N(C)C)cc3)c3ccccc3n2C)cc1 | i | i | -2% | ? | -12% | 23µM*
COc1ccc(C(=O)Nc2cc3c4c(c2)CC(=O)N4CCC3)c(OC)c1 | i | i | 0% | ? | -7% | ?
CC1CN(C(=O)N2CCC(C(=O)NC3CCCCCC3)CC2)c2cc(Cl)ccc2O1 (stereo not drawn) | i | i | · | 18µM* | · | 15µM*
Cc1ccc(C2C(C#N)=C(N)Oc3n[nH]c(-c4ccccc4)c32)o1 (stereo not drawn) | i | i | -6% | 23µM* | 0% | 13µM*
O=C(N/C(=C\c1ccco1)C(=O)N1CCOCC1)c1ccccc1Cl | i | i | 16% | -14% | 5% | 3%
O=C(NCc1ccccn1)c1ccc(Cn2c(=S)[nH]c3ccc(Br)cc3c2=O)cc1 | i | i | -2% | 6.5µM* | 7% | ?
COCCNc1nc(NCC2CCCCC2)c2sc(-c3ccccc3)cc2n1 | ? | ? | 18µM* | 8.2µM* | 18µM* | 15µM*
COc1cccc(NC(=O)CSc2nc3c(sc4ccccc43)c(=O)n2CCCN2CCCC2)c1 | i | i | -12% | 10µM* | -9% | ?
CCN(CCCNC(=O)C1CCN(S(=O)(=O)N2CCOCC2)CC1)c1cccc(C)c1 | i | i | 1% | 16µM* | 0% | ?
CCCCCCCCCCCCC(C(=O)O)C(C)C(=O)O (stereo not drawn) | · | · | · | -20% | · | -22%
Cc1cccc(NNC(N)=S)c1C | ? | i | -5% | -9% | -7% | ?
SMILES | KB-V1 MDR tox | KB-3-1 cytotox | HT1080-NT tox | TDP1 cell noCPT | HT1080 IDH1KD tx | DT40 TDP1 CPT
COc1ccccc1-n1c(SCC(=O)N2CCOCC2)nc(O)c(Cc2ccccc2)c1=O | i | i | 0% | -5% | 1% | -17%
Cc1ccc(Cc2c(C(C)(C)C)nc3ccc(Br)cn23)cc1 | i | i | -1% | ? | -13% | ?
CC(C)(C)c1ccc(O)c(/C=N\O)c1 | i | i | -29% | -13% | -24% | -11%
COc1cc(N)ccc1NC(=O)c1cc2ccccc2o1 | i | i | 12% | -4% | 2% | -6%
CC(Sc1ccccc1)C(=O)N1CCN(S(=O)(=O)c2ccccc2C(F)(F)F)CC1 (stereo not drawn) | ? | i | 2% | -24% | -2% | -12%
COc1cccc(OCC(O)CN2CCN(c3ccccn3)CC2)c1 (stereo not drawn) | i | i | 16% | 4% | 0% | 1%
Cc1cccc(NC(=O)CSC2=Nc3ccccc3C3=NC(CC(=O)NCc4cccs4)C(=O)N23)c1 (stereo not drawn) | i | i | · | ? | · | ?
CCCCCN=c1ccn(Cc2ccccc2)c2ccccc12 | · | · | · | 2.1µM* | · | 2.7µM*
O=C(Nc1ccccc1)Nc1nnc(-c2ccncc2)s1 | ? | 18µM* | · | · | · | ·
COc1ccc(-c2csc(C(O)c3ccc(F)cc3)n2)cc1 (stereo not drawn) | i | i | ? | ? | ? | ?
